Among the data in PubChem BioAssay (NCI) are growth values, retold here.

The structures appear in SMILES notation. Several values for one entry are separate records, joined by “and”; a condition that tells them apart may be missing. Equal entries are not always repeated. The panel holds about 83,000 compounds, 20% with a hit somewhere; the sample as a whole holds those more often.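 96-well plates, one dose, 48 hours. Percent growth reported; active if below 10.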 Activity calls are given as the source filed them.

Among the test systems are RPMI-8226 leukemia; OVCAR-8 ovarian; OVCAR-5 ovarian; OVCAR-4 ovarian; SK-OV-3 ovarian; IGROV1 ovarian; OVCAR-3 ovarian; NCI/ADR-RES ovarian; T-47D breast; BT-549 breast; MDA-MB-435 melanoma; SW-620 colon; MCF7 breast; HCT-116 colon; KM12 colon.
Common to all, as to test: NCI-60 one-dose screen, 48 h (100 = growth as untreated, 0 = no growth, -100 = all killed)
The next experiment concerns SR leukemia. To be noted: 10 µM unless noted.
A further experiment deals with HS 578T breast. To be noted: 10 µM unless noted.
The test system of another experiment is HCC-2998 colon. To be noted: 10 µM unless noted.

`O=C(/C=C/C=C/c1ccccc1)c1ccco1`: the growth in the experiment with SR leukemia was 16.7% (inactive); in the experiment with RPMI-8226 leukemia (10 µM unless noted) it was 10.8% (inactive); in the experiment with OVCAR-8 ovarian (10 µM unless noted), 89.1% (inactive); in the experiment on OVCAR-5 ovarian (10 µM unless noted), 108% (inactive); in the experiment on OVCAR-4 ovarian (10 µM unless noted) it was 78.7% (inactive); in the experiment on SK-OV-3 ovarian (10 µM unless noted), 105% (inactive). For the same compound, the growth with IGROV1 ovarian (10 µM unless noted) is 64.8% (inactive); in the experiment on OVCAR-3 ovarian (10 µM unless noted), 85.6% (inactive); in the experiment with HS 578T breast, 62.6% (inactive); in the experiment on NCI/ADR-RES ovarian (10 µM unless noted), 91.3% (inactive); with T-47D breast (10 µM unless noted) it was 67.5% (inactive); with BT-549 breast (10 µM unless noted) it was 113% (inactive). For the same compound, the growth is 92.8% (inactive) with MDA-MB-435 melanoma (10 µM unless noted); 62.4% (inactive) in the experiment with SW-620 colon (10 µM unless noted); 26.1% (inactive) with MCF7 breast (10 µM); 36.3% (inactive) in the experiment with HCT-116 colon (10 µM unless noted); 114% (inactive) in the experiment with HCC-2998 colon; 86.8% (inactive) with KM12 colon (10 µM unless noted).

Turning to `O=C(O)c1c(Cl)c(Cl)c(Cl)c(Cl)c1-c1c2cc(I)c(=O)c(I)c-2oc2c(I)c(O)c(I)cc12`, the growth in the experiment with SR leukemia is 97.9% (inactive); with RPMI-8226 leukemia (10 µM), 114% (inactive) and 90.6% (inactive) and 31.5% (inactive); in the experiment on RPMI-8226 leukemia (100 µM), 24.3% (inactive); in the experiment on OVCAR-8 ovarian (10 µM) it was 107% (inactive) and 105% (inactive) and 91.4% (inactive); in the experiment on OVCAR-8 ovarian (100 µM), -13.2% (active); in the experiment with OVCAR-5 ovarian (10 µM) it was 107% (inactive) and 98.5% (inactive) and 104% (inactive). The growth with OVCAR-5 ovarian (100 µM) was -42.9% (active); in the experiment on OVCAR-4 ovarian (10 µM), 104% (inactive) and 110% (inactive) and 72.9% (inactive); in the experiment with OVCAR-4 ovarian (100 µM), 53.2% (inactive); with SK-OV-3 ovarian (10 µM) it was 101% (inactive) and 92.4% (inactive) and 93.1% (inactive); with SK-OV-3 ovarian (100 µM), -73.9% (active); in the experiment on IGROV1 ovarian (10 µM), 105% (inactive) and 80.5% (inactive) and -7.13% (active). For the same compound, the growth in the experiment on IGROV1 ovarian (100 µM) was 5.19% (active); in the experiment on OVCAR-3 ovarian (10 µM), 97.1% (inactive) and 72% (inactive) and 111% (inactive); in the experiment with OVCAR-3 ovarian (100 µM) it was -26.1% (active); in the experiment on NCI/ADR-RES ovarian (10 µM) it was 103% (inactive) and 98% (inactive) and 109% (inactive); with NCI/ADR-RES ovarian (100 µM), 10.7% (inactive); in the experiment with T-47D breast (10 µM), 110% (inactive) and 85.9% (inactive) and 95.8% (inactive). Besides, the growth with T-47D breast (100 µM) is -47.8% (active); in the experiment with BT-549 breast (10 µM) it was 108% (inactive) and 117% (inactive) and 43.5% (inactive); with BT-549 breast (100 µM) it was -47.5% (active); in the experiment with MDA-MB-435 melanoma (10 µM) it was 104% (inactive) and 113% (inactive) and 110% (inactive); in the experiment on MDA-MB-435 melanoma (100 µM), 69% (inactive); in the experiment on SW-620 colon (10 µM), 107% (inactive) and 140% (inactive) and 109% (inactive). In addition, the growth is 13.7% (inactive) in the experiment with SW-620 colon (100 µM); 101% (inactive) and 98.9% (inactive) and 81.2% (inactive) with MCF7 breast (10 µM); -38.3% (active) with MCF7 breast (100 µM); 106% (inactive) and 103% (inactive) and 114% (inactive) in the experiment on HCT-116 colon (10 µM); 0.594% (active) in the experiment on HCT-116 colon (100 µM); 102% (inactive) and 99.9% (inactive) and 104% (inactive) in the experiment with KM12 colon (10 µM). In addition, the growth in the experiment on KM12 colon (100 µM) is 67.9% (inactive).

`CNc1ccc2c(c1)c1ccccc1n2C`: the growth in the experiment on SR leukemia is 93.9% (inactive); in the experiment with RPMI-8226 leukemia (10 µM unless noted) it was 110% (inactive); in the experiment on OVCAR-8 ovarian (10 µM unless noted), 100% (inactive); with OVCAR-5 ovarian (10 µM unless noted), 112% (inactive); in the experiment on OVCAR-4 ovarian (10 µM unless noted) it was 108% (inactive); in the experiment with SK-OV-3 ovarian (10 µM unless noted) it was 106% (inactive). Besides, the growth is 109% (inactive) with IGROV1 ovarian (10 µM unless noted); 102% (inactive) with OVCAR-3 ovarian (10 µM unless noted); 118% (inactive) in the experiment with HS 578T breast; 102% (inactive) in the experiment with NCI/ADR-RES ovarian (10 µM unless noted); 91.3% (inactive) with T-47D breast (10 µM unless noted); 106% (inactive) in the experiment with BT-549 breast (10 µM unless noted). Moreover, the growth with MDA-MB-435 melanoma (10 µM unless noted) was 115% (inactive); in the experiment on SW-620 colon (10 µM unless noted) it was 111% (inactive); with MCF7 breast (10 µM) it was 97.5% (inactive); in the experiment on HCT-116 colon (10 µM unless noted), 107% (inactive); with HCC-2998 colon it was 99.4% (inactive); in the experiment with KM12 colon (10 µM unless noted) it was 104% (inactive).

As to `O=C(Nc1ccccc1)c1cc(Cl)ccc1O`, the growth in the experiment on SR leukemia was 48.7% (inactive); with RPMI-8226 leukemia (10 µM unless noted), 19.9% (inactive); with OVCAR-8 ovarian (10 µM unless noted) it was 44.9% (inactive); with OVCAR-5 ovarian (10 µM unless noted), 94.1% (inactive); in the experiment on OVCAR-4 ovarian (10 µM unless noted), 41.3% (inactive); in the experiment on SK-OV-3 ovarian (10 µM unless noted), 73.6% (inactive). Moreover, the growth with IGROV1 ovarian (10 µM unless noted) is 58.9% (inactive); in the experiment on OVCAR-3 ovarian (10 µM unless noted), 37.4% (inactive); in the experiment with HS 578T breast, 29% (inactive); with NCI/ADR-RES ovarian (10 µM unless noted), 74.6% (inactive); with T-47D breast (10 µM unless noted), 23.4% (inactive); in the experiment with BT-549 breast (10 µM unless noted) it was 57.5% (inactive). Moreover, the growth with MDA-MB-435 melanoma (10 µM unless noted) is 39.3% (inactive); with SW-620 colon (10 µM unless noted), 63.3% (inactive); in the experiment with MCF7 breast (10 µM), 81.9% (inactive); in the experiment on HCT-116 colon (10 µM unless noted) it was 51% (inactive); in the experiment on HCC-2998 colon, 89.1% (inactive); in the experiment on KM12 colon (10 µM unless noted) it was 47% (inactive).

Consider `C1=C(c2ccccc2)C(c2ccc(OCCN3CCCCC3)cc2)Oc2ccccc21` (centres undefined), for which the growth with SR leukemia is -0.379% (active); with RPMI-8226 leukemia (10 µM unless noted) it was 15.5% (inactive); with OVCAR-8 ovarian (10 µM unless noted), 77% (inactive); in the experiment on OVCAR-5 ovarian (10 µM unless noted) it was 72.4% (inactive); in the experiment with OVCAR-4 ovarian (10 µM unless noted) it was 64% (inactive); in the experiment with SK-OV-3 ovarian (10 µM unless noted), 74% (inactive). Further, the growth in the experiment on IGROV1 ovarian (10 µM unless noted) was 44.2% (inactive); in the experiment on OVCAR-3 ovarian (10 µM unless noted), 65.6% (inactive); with HS 578T breast it was 75.6% (inactive); with NCI/ADR-RES ovarian (10 µM unless noted) it was 68.4% (inactive); in the experiment on T-47D breast (10 µM unless noted), 26.1% (inactive); in the experiment on BT-549 breast (10 µM unless noted) it was 72.9% (inactive). The growth is 18.7% (inactive) in the experiment on MDA-MB-435 melanoma (10 µM unless noted); 16.2% (inactive) in the experiment with SW-620 colon (10 µM unless noted); 6.42% (active) in the experiment with MCF7 breast (10 µM); 46.6% (inactive) in the experiment with HCT-116 colon (10 µM unless noted); 34.1% (inactive) in the experiment on HCC-2998 colon; 46.4% (inactive) in the experiment with KM12 colon (10 µM unless noted).

For the compound `c1ccc2c(c1)Nc1cc3ccccc3cc1N2`, the growth is 29.2% (inactive) with SR leukemia; 18.8% (inactive) in the experiment with RPMI-8226 leukemia (10 µM unless noted); 29.5% (inactive) with OVCAR-8 ovarian (10 µM unless noted); 69.7% (inactive) in the experiment on OVCAR-5 ovarian (10 µM unless noted); 32.6% (inactive) in the experiment on OVCAR-4 ovarian (10 µM unless noted); 63.6% (inactive) in the experiment on SK-OV-3 ovarian (10 µM unless noted). In addition, the growth in the experiment with IGROV1 ovarian (10 µM unless noted) is 50.6% (inactive); with OVCAR-3 ovarian (10 µM unless noted), -3.74% (active); with HS 578T breast, 53.4% (inactive); in the experiment on NCI/ADR-RES ovarian (10 µM unless noted) it was 30.5% (inactive); with T-47D breast (10 µM unless noted) it was 24.9% (inactive); in the experiment with BT-549 breast (10 µM unless noted) it was 33% (inactive). The growth is -16.7% (active) in the experiment on MDA-MB-435 melanoma (10 µM unless noted); 18.8% (inactive) in the experiment with SW-620 colon (10 µM unless noted); 2.88% (active) in the experiment on MCF7 breast (10 µM); 26.4% (inactive) in the experiment with HCT-116 colon (10 µM unless noted); 36.8% (inactive) in the experiment with HCC-2998 colon; 44.2% (inactive) in the experiment with KM12 colon (10 µM unless noted).

As to `O=C(Nc1ccc(F)cc1)ON=C1CCCCC1`, the growth in the experiment on MCF7 breast (100 µM) was 98.2% (inactive).

Take `O=C(Nc1cccc(Br)c1)Oc1ccc(Cl)c2cccnc12`: the growth is 7.23% [100 µM] (active) in the experiment on SR leukemia; 3.35% [100 µM] (active) with RPMI-8226 leukemia (10 µM unless noted); 33.7% [100 µM] (inactive) in the experiment with OVCAR-5 ovarian (10 µM unless noted); 3.81% [100 µM] (active) in the experiment with OVCAR-4 ovarian (10 µM unless noted); 95.6% [100 µM] (inactive) in the experiment on SK-OV-3 ovarian (10 µM unless noted); 13.6% [100 µM] (inactive) in the experiment with IGROV1 ovarian (10 µM unless noted). The growth with OVCAR-3 ovarian (10 µM unless noted) was -48.7% [100 µM] (active); in the experiment with HS 578T breast, 50.9% [100 µM] (inactive); with NCI/ADR-RES ovarian (10 µM unless noted), 6.36% [100 µM] (active); with T-47D breast (10 µM unless noted), 12.1% [100 µM] (inactive); in the experiment with BT-549 breast (10 µM unless noted) it was 4.77% [100 µM] (active); in the experiment on MDA-MB-435 melanoma (10 µM unless noted) it was 30.2% [100 µM] (inactive). For the same compound, the growth is 26.1% [100 µM] (inactive) in the experiment with SW-620 colon (10 µM unless noted); -30.3% (active) with MCF7 breast (100 µM); 2.06% [100 µM] (active) in the experiment with HCT-116 colon (10 µM unless noted); 44.9% [100 µM] (inactive) in the experiment with HCC-2998 colon; 30.5% [100 µM] (inactive) in the experiment with KM12 colon (10 µM unless noted).
